Our source for the outcome values is PubChem BioAssay AID2253 (Southern Research Specialized Biocontainment Screening …, 2010).

Out of some 2,200 compounds screened, about 1,300 (59%) were called active. How the calls were made is not given here. The set was probably picked from earlier hits. Only a sample is shown. Where a call stands in place of a potency, no number is given. Potency and affinity values are given separately.

The test in a line: human monocytic cell viability reduction – S. typhimurium screen hits, cytotoxicity control for Salmonella PhoP regulon inhibitors, dose response (AID 2253). The settings on record: THP-1 viability, CellTiter-Glo luminescence, 72 h; series mostly up to 50 µM. For orientation: ATP-based viability assays read luminescence as a measure of living cells.
Consider `Cc1nc(N)sc1Cc1ccc2c(c1)OCO2`, for which the call was inactive.

As to `CCSc1cc(N2CCCC2)nc(-c2cccc(C)c2)n1`, the compound was called inactive.

As to `O=C(CN1C(=O)c2ccccc2C1=O)N1CCN(c2ccccn2)CC1`, the compound was called inactive.

As for `CCN(Cc1ccccc1)C(=O)CN1C(=S)NC(C)(C)CC1C` (stereo not drawn), the result was inactive.

Take `Cc1cccc(NC(=O)c2cc(N3C(=O)CCC3=O)ccc2Cl)n1`: the result was inactive.

Take `CC1CCN(S(=O)(=O)c2cccc(C(=O)N(C)C3CCS(=O)(=O)C3)c2)CC1` (stereo not drawn): the result was inactive.

Turning to `CN1CCN(S(=O)(=O)c2ccc(-c3ccccc3)cc2)CC1`, the result was inactive.

As to `COCCCNc1ccnc2c(Cl)cccc12`, the call was inactive.

As to `CC(C)c1ccc(NC(=O)Nc2cc3sccc3n2C)cc1`, the compound was called inactive.

Regarding `CSc1cccc(NC(=O)c2ccco2)c1`, the compound was classed as inactive.

As for `COc1ccc(Cl)cc1C(=O)Nc1ccc(NC(=O)c2ccco2)cc1`, the outcome was inactive.

As for `CCC(C)C(NC(=O)OCc1ccccc1)C(=O)OCN1C(=O)c2ccccc2C1=O` (stereo not drawn), the compound was called inactive.

As to `COc1ccc(C(=O)Nc2cc(C)ccc2NC(=O)COc2ccccc2)cc1`, the outcome was inactive.

With `COC(=O)CCC(=O)Nc1ccc(OC)cc1`, the compound was classed as inactive.

Take `Cc1sc(NC(=O)c2ccco2)c(CN2CCN(c3ccc(F)cc3)CC2)c1C`: the result was inactive.

On to `CCOC(=O)c1c(C)[nH]c(C)c1C(=O)CSc1ncccn1`, for which the result was inactive.

`COc1cc(OC)cc(C(=O)N[C@H](C(=O)OCC(=O)Nc2ccc(C(N)=O)cc2)C(C)C)c1`: the compound was classed as inactive.

With `Cc1ccc(-c2nnc(SCC(=O)N3CCCc4ccccc43)n2N)cc1`, the outcome was inactive.

For `COC(=O)c1sccc1NC(=O)C1C2C=CC(O2)C1C(=O)O` (stereo not drawn), the result was inactive.

As to `CN(C)c1nc(N)nc(Cn2ccnc2)n1`, the compound was called inactive.

Take `O=C(Cc1cccs1)N(c1ccccc1)C1C=CS(=O)(=O)C1` (stereo not drawn): the outcome was inactive.

Regarding `CC1(C)CC(=O)C=C(Nc2ccccc2NC(=O)c2cnccn2)C1`, the compound was classed as inactive.

For `CC(=O)N(Cc1ccc(Cl)cc1)c1cnccn1`, the outcome was inactive.

On to `CCn1cc(C(=O)NCCO)c(=O)c2cc(F)c(N3CCN(C)CC3)cc21`, for which the outcome was inactive.

As for `COc1ccc(N2C(=O)C3CCCN3C2c2cccc(C)c2)cc1Cl` (stereo not drawn), the outcome was inactive.

Turning to `Cc1ccc(C(=O)CSc2ncnc3sc4c(c23)CCCC4)cc1`, the result was inactive.

Turning to `CSc1nnc2c3c4c(sc3nc(-n3nc(C)cc3C)n12)COC(C)(C)C4`, the compound was classed as inactive.

For `O=C(Nn1c(O)c(C=C2N=c3ccccc3=N2)sc1=S)c1ccc(Cl)cc1`, the compound was called inactive.

Turning to `S=C(NCc1cccnc1)Nc1cccc(Cl)c1`, the result was inactive.

Take `S=C(Nc1ccc(Cl)c(Cl)c1)N1CCOCC1`: the outcome was inactive.

Regarding `Cc1ccc(C)c(C(=O)NCc2ccncc2)c1`, the outcome was inactive.

With `Cc1cc(=O)oc(C)c1C(=O)NCc1cccnc1`, the compound was classed as inactive.

Take `COc1ccc(Br)cc1C(=O)NCc1cccnc1`: the result was inactive.

In the case of `Cc1ccc(NC(=S)NCc2cccnc2)cc1`, the compound was classed as inactive.

Regarding `C=CCSc1nnc(-c2ccc(Cl)cc2Cl)o1`, the outcome was inactive.

Take `COc1c(N2CCNC(C)C2)c(F)cc2c(=O)c(C(=O)O)cn(C3CC3)c12` (stereo not drawn): the result was inactive.

Turning to `COc1c(N2CCN(C(=S)Nc3ccc(F)cc3)C(C)C2)c(F)cc2c(=O)c(C(=O)O)cn(C3CC3)c12` (stereo not drawn), the compound was classed as inactive.

As for `COc1c(N2CCN(C(=S)NC3CC4CCC3C4)C(C)C2)c(F)cc2c(=O)c(C(=O)O)cn(C3CC3)c12` (stereo not drawn), the outcome was inactive.

For the compound `CNC(=S)N1CCN(c2c(F)cc3c(=O)c(C(=O)O)cn(C4CC4)c3c2OC)CC1C` (stereo not drawn), the call was inactive.

`CC(=O)Nc1c(C#N)c(C(C)(C)C)cn1C`: the result was inactive.

For `COc1ccc(S(=O)(=O)N2Cc3ccccc3CC2C(=O)N2CCOCC2)cc1OC` (stereo not drawn), the call was inactive.

Consider `COc1ccc(N(CC(=O)Nc2ccccc2SC)S(C)(=O)=O)cc1OC`, for which the outcome was inactive.

Take `Cc1ccc(NC2CC(=O)N(Cc3ccccc3)C2=O)cc1` (stereo not drawn): the compound was called inactive.

As to `CCN1C(=O)/C(=C/N2CC(C)CC(C)C2)SC1=S` (stereo not drawn), the compound was called inactive.

As for `CCc1ccc(NC(=O)c2noc3c2CCc2ccccc2-3)cc1`, the compound was called inactive.

`Cc1ccc(N2C(=O)CC(n3ccnc3)C2=O)cc1C` (stereo not drawn): the result was inactive.

As to `CN(C)CC(=O)Nc1nc(-c2ccccc2)cs1`, the call was inactive.

Take `COc1ccc2cc(C)c3nnc(SCC(=O)Nc4nc(-c5ccccc5)cs4)n3c2c1`: the compound was called inactive.

Consider `CS(=O)(=O)c1ccc([C@@H](O)[C@@H](CO)NC(=O)C(Cl)Cl)cc1`, for which the call was inactive.

In the case of `CCOCc1nnc(NC(=O)COC)s1`, the outcome was inactive.

Take `CC(NC(=O)CSc1nc2c(cc1C#N)CN(C)CC2)c1ccccc1` (stereo not drawn): the call was inactive.

As to `COc1cccc(C=NCCNC(=O)c2nonc2N)c1O`, the compound was called inactive.

Turning to `O=C1CCc2cc(S(=O)(=O)N3CCN(c4cccc(Cl)c4)CC3)ccc2N1`, the outcome was inactive.

Consider `CCN(CC)c1ccc(/C=C(\C#N)C(=O)NCc2ccco2)cc1`, for which the compound was classed as inactive.

Take `CCOC(=O)C1CCCN(S(=O)(=O)c2ccc(Br)c(OC)c2)C1` (stereo not drawn): the compound was classed as inactive.

With `CCn1cc(C(=O)O)c(=O)c2cc(F)c(N3CCN(C(=S)Nc4ccc(OC)cc4)CC3)cc21`, the compound was classed as inactive.

As to `C/C(Nc1ccc(F)cc1)=C(/C#N)C(N)=O`, the compound was classed as inactive.

Turning to `Cc1cc(-c2c(C)n([O-])c(C)c(C)[n+]2=O)ccc1F`, the result was inactive.

`CCC(Sc1ncccc1C(=O)OC(C)C)C(=O)N1CCOCC1` (stereo not drawn): the outcome was inactive.

Take `Cc1cc(NC(=O)c2cnn3cccnc23)no1`: the outcome was inactive.

Take `CCn1cc(C(=O)NCCCO)c(=O)c2cc(F)c(N3CCN(C)CC3)cc21`: the compound was classed as inactive.

Consider `O=c1[nH]c(CSc2nnc(NCCCN3CCOCC3)s2)nc2cc(Cl)ccc12`, for which the outcome was inactive.

As to `C=CC#CC[N+]1(CC#Cc2ccccc2)CCOCC1`, the compound was classed as inactive.

For `CN1CCCC(OC(=O)c2ccc(Cl)cc2)C1` (stereo not drawn), the outcome was inactive.

As for `O=C(O)/C=C/C(=O)Nc1cccc(C(F)(F)F)c1`, the outcome was inactive.

Turning to `FC(F)(F)c1cccc(NC(=S)NCCN2CCOCC2)c1`, the result was inactive.

In the case of `c1ccc(-c2nnc(SCCC3OCCCO3)o2)cc1`, the compound was called inactive.

In the case of `Cc1cc(-c2csc(NC(=O)c3ccc(C#N)cc3)n2)c(C)n1Cc1ccco1`, the outcome was inactive.

Take `Cc1ccc(CNC(=O)C2CCCN(S(=O)(=O)c3c(C)noc3C)C2)cc1` (stereo not drawn): the result was inactive.

As for `Cc1cccc(-n2c(N)cc(=O)[nH]c2=S)c1C`, the compound was called inactive.

Consider `Cc1cc(C)c(NC(=O)c2cn3c4c(c(N5CCN(C)CC5)c(F)cc4c2=O)OCC3C)c(C)c1` (stereo not drawn), for which the result was inactive.

For `Cc1ccc(N2C(=O)CC(Nc3ccccc3)C2=O)cc1` (stereo not drawn), the compound was classed as inactive.

Turning to `CC1(C)CC(=O)C(C(=O)/C=C/NCCc2ccccc2)C(=O)C1`, the compound was called inactive.

Consider `COc1cc(C2C(C(=O)c3ccc(C)o3)=C(O)C(=O)N2CCc2ccccc2)ccc1O` (stereo not drawn), for which the call was inactive.

For `O=c1[nH]c(CN2CCCCC2)nc2ccccc12`, the compound was classed as inactive.

For `c1ccc(COc2cccc(CN3CCN(c4ccccn4)CC3)c2)cc1`, the outcome was inactive.

Regarding `CCCC(=O)c1c[nH]c(C(=O)NCCCN2CCOCC2)c1`, the result was inactive.

Consider `CCOc1ccc(S(=O)(=O)NNC(=S)Nc2ccc(Br)cc2)cc1`, for which the result was inactive.

Take `O=C(CSc1nc2ccccc2o1)Nc1ccc(N2CCOCC2)cc1`: the result was inactive.

Turning to `O=C(CSc1nc2ccccc2o1)Nc1ccc(N2CCOCC2)c(Cl)c1`, the compound was called inactive.

In the case of `CCCCC(=O)NCCNC(=O)c1cc(OCC(F)(F)F)ccc1OCC(F)(F)F`, the outcome was inactive.

As to `COc1ccc(-c2ccc(-c3noc(-c4cccs4)n3)c(OC)n2)cc1`, the compound was classed as inactive.

`Cc1noc(C)c1CSc1nc2ccccc2nc1NS(=O)(=O)c1ccc(Cl)cc1`: the call was inactive.

Consider `Fc1cccc(NCc2cn3ccccc3n2)c1`, for which the compound was classed as inactive.

As for `COc1ccc(CN2C(=O)Cc3c2nc(N)c2c(N)nc(N4CCCCC4)c(C#N)c32)cc1`, the result was inactive.

Turning to `CCCCNC(=O)c1cn(CC)c2cc(N3CCN(C)CC3)c(F)cc2c1=O`, the result was inactive.

For `CCn1cc(C(=O)O)c(=O)c2cc(F)c(N3CCN(C(=S)NC(=O)c4ccccc4)CC3)cc21`, the compound was called inactive.

Consider `CCn1cc(C(=O)O)c(=O)c2cc(F)c(N3CCN(C(=S)NC(=O)c4ccccc4F)CC3)cc21`, for which the outcome was inactive.

For `CCCNC(=O)c1cn(CC)c2cc(N3CCN(C)CC3)c(F)cc2c1=O`, the result was inactive.

Consider `N#C/C=C(/N)c1ccc(Br)cc1`, for which the call was inactive.

Consider `Oc1ccccc1-c1nc(/C=C/c2ccccc2)nn1-c1ccccc1`, for which the outcome was inactive.

Consider `CCn1cc(C(=O)O)c(=O)c2cnc(N3CCNCC3)nc21`, for which the result was inactive.

Take `N#Cc1c(N)n[nH]c1-c1cc2c([nH]1)CCCC2`: the compound was called inactive.

Consider `O=C(CCN1C(=O)C2C3C=CC(C3)C2C1=O)N1CCN(c2cccc(Cl)c2)CC1` (stereo not drawn), for which the call was inactive.

For the compound `O=C(CSc1ccc(Cl)cc1)Nc1ccccc1N1CCN(C(=O)c2ccc(Cl)cc2)CC1`, the outcome was inactive.

Take `CN(C(=O)c1cccc(C#N)c1)c1nnc(-c2cnccn2)s1`: the compound was called inactive.

`NC(=O)N1OCC2COc3ccc4ccccc4c3C21` (stereo not drawn): the compound was classed as inactive.

For the compound `COc1c(N2CCN[C@H](C)C2)c(F)cc2c(=O)c(C(=O)O)cn(C3CC3)c12`, the compound was called inactive.

In the case of `COC(=O)c1sccc1NC(=O)c1csc2c1CCCC2`, the compound was called inactive.

In the case of `COc1cc(C2Nc3cccc4cccc(c34)N2)cc(OC)c1OC(C)=O`, the result was inactive.

As to `CC(=O)Oc1c2occc2cc2ccc(=O)oc12`, the compound was called inactive.

In the case of `CCOc1ccc2nc(COC(=O)c3ccco3)c(C(C)=O)[n+]([O-])c2c1`, the outcome was inactive.

Consider `CC1=CC(C)(C)n2c(O)c(C3=NC(=S)NC3=O)c3cc(OC(=O)c4cccc5ccccc45)cc1c32`, for which the outcome was inactive.

Consider `COC(=O)c1cn(C(=O)c2cccs2)c2ccccc12`, for which the compound was classed as inactive.

For `Cc1nc(-c2ccccn2)sc1C(=O)Nc1ccc(F)cc1F`, the result was inactive.

Turning to `Cc1c(NS(=O)(=O)c2ccccc2)c(=O)n(-c2ccccc2)n1C`, the outcome was inactive.

`Cc1cc2cc(CNS(=O)(=O)c3ccc4ccccc4c3)ccc2n1C`: the compound was called inactive.

For `C=CCSc1ncnc2sc(C)c(C)c12`, the result was inactive.

In the case of `c1ccn2c(CNc3ncnc4sccc34)nnc2c1`, the compound was classed as inactive.

For the compound `N/C(=N\OC(=O)c1cccs1)C1(c2ccc(Cl)cc2Cl)CC1`, the outcome was inactive.

For the compound `COc1ccc(C(C)=O)c2c(O)cccc12`, the result was inactive.

With `Cc1ccc(S(=O)(=O)NNC(=O)c2ccc(O)cc2)cc1`, the compound was classed as inactive.

On to `Cc1ccc(C2NNC(=O)C2NC(=O)c2ccccc2)cc1` (stereo not drawn), for which the result was inactive.
